# Measured values: PubChem BioAssay (NCI)
# This is part of a sample that, as a whole, favours compounds with a hit. Of some 83,000 tested, about 20% had one in any assay.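 Cells were grown in 96-well plates and exposed to the test compound at a single concentration for 48 hours; results are reported as percent growth, with values below 10 considered active.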 Unmarked numbers belong to inactive results. Activity calls are given as the source filed them.
# What was measured:
# Experiment in all cases: NCI-60 one-dose screen, 48 h (100 = growth as untreated, 0 = no growth, -100 = all killed)
# Details in all cases: 10 µM unless noted
# RPMI-8226 leukemia = tested on: RPMI-8226 leukemia
# OVCAR-8 ovarian = tested on: OVCAR-8 ovarian
# OVCAR-5 ovarian = tested on: OVCAR-5 ovarian
# OVCAR-4 ovarian = tested on: OVCAR-4 ovarian
# SK-OV-3 ovarian = tested on: SK-OV-3 ovarian
# IGROV1 ovarian = tested on: IGROV1 ovarian
# OVCAR-3 ovarian = tested on: OVCAR-3 ovarian
# HS 578T breast = tested on: HS 578T breast
# NCI/ADR-RES ovarian = tested on: NCI/ADR-RES ovarian
SMILES,growth (RPMI-8226 leukemia),growth (OVCAR-8 ovarian),growth (OVCAR-5 ovarian),growth (OVCAR-4 ovarian),growth (SK-OV-3 ovarian),growth (IGROV1 ovarian),growth (OVCAR-3 ovarian),growth (HS 578T breast),growth (NCI/ADR-RES ovarian)
O=C1NN(C(=O)c2ccccc2)C(c2ccc(Cl)c(Cl)c2)=C/C1=C\c1ccc([N+](=O)[O-])cc1,59.2%,89.3%,113%,75.2%,96.7%,84.3%,86.6%,78.3%,92.6%
O=S(=O)(NCCNc1nccc(-c2c(-c3cccc(O)c3)nc3occn23)n1)c1ccc(Cl)cc1,105%,105%,143%,126%,99.8%,95%,113%,108%,109%
OC(c1ccc(F)c(C(F)(F)F)c1)c1cnccc1NC1CCCCC1 (stereo not given),16.9%,81.8%,85.3%,64.8%,103%,70%,72.3%,77.3%,74.7%
COc1cc(-c2cc(-c3ccc(N(C)C)cc3)nc(N3CCOCC3)c2C#N)cc(OC)c1OC,9.28% (active),22.4%,37.9%,64.5%,55.9%,42.2%,87.9%,77.9%,4.22% (active)
COc1cc(/C=C/C(=O)c2nc3cc(F)ccc3nc2C)cc(OC)c1OC,-4.08% (active),36%,89.7%,77.8%,113%,34.8%,55.3%,61.4%,41.3%
